Data reported in the supplement of paper PMC11732987, “Enantioselective OTUD7B fragment discovery through chemoproteomics screening and high-throughput optimisation” (Communications Chemistry, 2025).

Columns and labels:
Assay in all cases: log2 ratio of Biotin-Ahx-Ub-VS probe labelling (fragment/DMSO); higher = less target engagement (more negative = stronger competition), active = hit call of the paper (q ≤ 0.05, log2 ratio ≤ -1)
Details in all cases: compound concentration: 200 uM; treatment time: 3 h
USP34 = USP34 (UniProt Q70CQ2)
Outline: (§1)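 Labelled DUBs from HEK293T lysate were NeutrAvidin-enriched, digested with LysC and trypsin, and run by diaPASEF LC-MS/MS. Before that, each 495 µg sample in Tris/CHAPS/IGEPAL buffer with protease inhibitors was treated in triplicate with fragment at 200 µM or vehicle for 3 h, then with Biotin-Ahx-Ub-VS at 0.5 µM final for 1 h. Values are average log2 ratios of fragment over vehicle by unpaired t-test, based on global-median-normalised Spectronaut label-free quantities from proteins with ≥2 unique peptides.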

USP36 = target: T1, USP36 (UniProt Q9P275)
T1 sequence (whole entry): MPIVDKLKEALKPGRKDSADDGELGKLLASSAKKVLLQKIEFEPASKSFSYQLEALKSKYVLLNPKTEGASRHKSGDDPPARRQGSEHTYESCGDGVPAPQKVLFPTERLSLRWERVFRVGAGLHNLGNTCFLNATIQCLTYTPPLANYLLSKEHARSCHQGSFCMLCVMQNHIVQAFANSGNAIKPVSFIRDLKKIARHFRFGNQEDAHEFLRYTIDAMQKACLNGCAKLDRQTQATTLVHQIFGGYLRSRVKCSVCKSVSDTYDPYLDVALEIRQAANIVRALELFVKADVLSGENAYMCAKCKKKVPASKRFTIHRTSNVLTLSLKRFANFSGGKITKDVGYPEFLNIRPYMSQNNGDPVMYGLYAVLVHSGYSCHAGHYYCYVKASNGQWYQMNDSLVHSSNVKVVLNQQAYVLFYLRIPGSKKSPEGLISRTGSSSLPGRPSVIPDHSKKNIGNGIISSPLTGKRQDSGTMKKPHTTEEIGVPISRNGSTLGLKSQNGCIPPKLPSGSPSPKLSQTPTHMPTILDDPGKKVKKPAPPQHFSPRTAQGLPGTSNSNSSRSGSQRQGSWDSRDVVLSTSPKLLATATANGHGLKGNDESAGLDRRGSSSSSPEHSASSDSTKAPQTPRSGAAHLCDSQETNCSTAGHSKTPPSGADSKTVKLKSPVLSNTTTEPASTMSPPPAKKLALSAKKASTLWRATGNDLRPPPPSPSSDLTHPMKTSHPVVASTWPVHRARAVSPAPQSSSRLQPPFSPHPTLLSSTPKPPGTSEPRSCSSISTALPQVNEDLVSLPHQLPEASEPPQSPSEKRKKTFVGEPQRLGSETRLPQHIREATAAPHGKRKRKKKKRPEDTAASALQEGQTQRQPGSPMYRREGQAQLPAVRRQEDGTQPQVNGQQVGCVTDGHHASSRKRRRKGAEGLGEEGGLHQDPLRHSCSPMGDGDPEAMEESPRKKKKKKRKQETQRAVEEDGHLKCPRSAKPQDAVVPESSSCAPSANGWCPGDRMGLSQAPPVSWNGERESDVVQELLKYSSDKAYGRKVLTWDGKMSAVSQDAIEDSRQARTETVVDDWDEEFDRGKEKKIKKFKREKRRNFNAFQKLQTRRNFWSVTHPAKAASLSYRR
Outline: as §1

USP38 = target: T2, USP38 (UniProt Q8NB14)
T2 sequence (whole entry): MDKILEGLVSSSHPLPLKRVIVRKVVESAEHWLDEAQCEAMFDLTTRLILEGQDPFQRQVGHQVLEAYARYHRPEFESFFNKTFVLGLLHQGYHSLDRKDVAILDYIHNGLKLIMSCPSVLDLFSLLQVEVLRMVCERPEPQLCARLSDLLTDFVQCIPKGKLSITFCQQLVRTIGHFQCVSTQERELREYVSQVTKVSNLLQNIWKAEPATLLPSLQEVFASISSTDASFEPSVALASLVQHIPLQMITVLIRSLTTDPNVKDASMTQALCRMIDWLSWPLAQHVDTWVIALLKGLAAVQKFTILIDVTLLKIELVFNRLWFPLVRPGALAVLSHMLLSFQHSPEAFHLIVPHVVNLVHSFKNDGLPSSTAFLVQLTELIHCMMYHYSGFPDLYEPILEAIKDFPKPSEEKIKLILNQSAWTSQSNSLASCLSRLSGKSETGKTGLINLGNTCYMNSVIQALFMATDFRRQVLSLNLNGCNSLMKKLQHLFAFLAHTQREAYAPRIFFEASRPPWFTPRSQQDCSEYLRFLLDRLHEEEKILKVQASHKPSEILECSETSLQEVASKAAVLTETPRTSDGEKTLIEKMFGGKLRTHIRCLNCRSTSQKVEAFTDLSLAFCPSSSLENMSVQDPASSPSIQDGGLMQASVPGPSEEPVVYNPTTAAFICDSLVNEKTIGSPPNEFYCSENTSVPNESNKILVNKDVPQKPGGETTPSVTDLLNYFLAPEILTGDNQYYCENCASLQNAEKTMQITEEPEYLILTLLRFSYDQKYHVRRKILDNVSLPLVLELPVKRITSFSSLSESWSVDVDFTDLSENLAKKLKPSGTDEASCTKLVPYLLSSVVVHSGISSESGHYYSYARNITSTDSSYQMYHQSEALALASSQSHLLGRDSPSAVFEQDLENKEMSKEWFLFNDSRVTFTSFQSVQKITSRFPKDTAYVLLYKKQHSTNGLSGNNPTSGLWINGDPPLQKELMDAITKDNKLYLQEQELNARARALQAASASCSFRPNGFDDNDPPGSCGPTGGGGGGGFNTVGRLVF
Outline: as §1

USP39 = target: T3, USP39 (UniProt Q53GS9)
T3 sequence (whole entry): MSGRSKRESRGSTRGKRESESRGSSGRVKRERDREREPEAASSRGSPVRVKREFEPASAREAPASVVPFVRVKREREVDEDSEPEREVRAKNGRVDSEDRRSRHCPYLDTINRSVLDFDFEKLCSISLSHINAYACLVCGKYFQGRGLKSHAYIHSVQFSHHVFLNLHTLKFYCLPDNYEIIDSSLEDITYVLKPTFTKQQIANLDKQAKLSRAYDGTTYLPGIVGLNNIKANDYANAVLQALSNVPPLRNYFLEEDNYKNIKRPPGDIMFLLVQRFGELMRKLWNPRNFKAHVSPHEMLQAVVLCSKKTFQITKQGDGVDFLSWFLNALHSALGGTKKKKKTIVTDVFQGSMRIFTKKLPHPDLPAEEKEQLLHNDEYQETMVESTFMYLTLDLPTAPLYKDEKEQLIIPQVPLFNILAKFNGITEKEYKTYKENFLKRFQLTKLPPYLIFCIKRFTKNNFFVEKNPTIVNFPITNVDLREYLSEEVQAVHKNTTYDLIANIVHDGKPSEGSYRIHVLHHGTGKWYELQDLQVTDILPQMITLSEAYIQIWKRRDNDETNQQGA
Outline: as §1

USP4 = target: T4, USP4 (UniProt Q13107)
T4 sequence (whole entry): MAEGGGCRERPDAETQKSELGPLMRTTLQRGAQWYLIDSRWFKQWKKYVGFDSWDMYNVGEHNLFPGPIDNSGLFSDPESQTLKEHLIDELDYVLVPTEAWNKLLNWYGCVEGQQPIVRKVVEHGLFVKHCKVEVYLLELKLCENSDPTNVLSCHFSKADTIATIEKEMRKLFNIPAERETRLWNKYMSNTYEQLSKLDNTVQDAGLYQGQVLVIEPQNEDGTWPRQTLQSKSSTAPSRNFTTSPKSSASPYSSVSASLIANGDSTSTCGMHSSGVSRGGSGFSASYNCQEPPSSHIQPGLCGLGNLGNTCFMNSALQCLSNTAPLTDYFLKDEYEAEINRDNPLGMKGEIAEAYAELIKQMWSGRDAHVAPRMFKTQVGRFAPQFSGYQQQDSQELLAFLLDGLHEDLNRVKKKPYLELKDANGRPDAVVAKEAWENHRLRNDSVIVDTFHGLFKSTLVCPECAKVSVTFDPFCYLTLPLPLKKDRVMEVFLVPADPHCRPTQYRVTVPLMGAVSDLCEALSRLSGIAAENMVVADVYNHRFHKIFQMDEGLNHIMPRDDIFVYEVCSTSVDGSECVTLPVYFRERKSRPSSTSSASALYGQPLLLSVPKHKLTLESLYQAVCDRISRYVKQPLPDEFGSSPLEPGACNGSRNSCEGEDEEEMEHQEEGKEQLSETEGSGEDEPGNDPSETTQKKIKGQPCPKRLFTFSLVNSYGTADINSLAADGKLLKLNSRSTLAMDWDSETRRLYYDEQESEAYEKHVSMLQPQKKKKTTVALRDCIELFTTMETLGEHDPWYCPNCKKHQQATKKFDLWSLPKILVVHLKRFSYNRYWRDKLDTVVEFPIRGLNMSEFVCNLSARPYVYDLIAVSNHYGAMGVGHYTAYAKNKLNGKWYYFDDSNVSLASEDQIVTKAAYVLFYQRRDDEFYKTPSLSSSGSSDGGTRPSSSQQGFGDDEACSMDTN
Outline: as §1

Measured: log2 ratio of Biotin-Ahx-Ub-VS probe labelling

Sequence of USP34 (Q70CQ2 whole entry, the tested form may be a part): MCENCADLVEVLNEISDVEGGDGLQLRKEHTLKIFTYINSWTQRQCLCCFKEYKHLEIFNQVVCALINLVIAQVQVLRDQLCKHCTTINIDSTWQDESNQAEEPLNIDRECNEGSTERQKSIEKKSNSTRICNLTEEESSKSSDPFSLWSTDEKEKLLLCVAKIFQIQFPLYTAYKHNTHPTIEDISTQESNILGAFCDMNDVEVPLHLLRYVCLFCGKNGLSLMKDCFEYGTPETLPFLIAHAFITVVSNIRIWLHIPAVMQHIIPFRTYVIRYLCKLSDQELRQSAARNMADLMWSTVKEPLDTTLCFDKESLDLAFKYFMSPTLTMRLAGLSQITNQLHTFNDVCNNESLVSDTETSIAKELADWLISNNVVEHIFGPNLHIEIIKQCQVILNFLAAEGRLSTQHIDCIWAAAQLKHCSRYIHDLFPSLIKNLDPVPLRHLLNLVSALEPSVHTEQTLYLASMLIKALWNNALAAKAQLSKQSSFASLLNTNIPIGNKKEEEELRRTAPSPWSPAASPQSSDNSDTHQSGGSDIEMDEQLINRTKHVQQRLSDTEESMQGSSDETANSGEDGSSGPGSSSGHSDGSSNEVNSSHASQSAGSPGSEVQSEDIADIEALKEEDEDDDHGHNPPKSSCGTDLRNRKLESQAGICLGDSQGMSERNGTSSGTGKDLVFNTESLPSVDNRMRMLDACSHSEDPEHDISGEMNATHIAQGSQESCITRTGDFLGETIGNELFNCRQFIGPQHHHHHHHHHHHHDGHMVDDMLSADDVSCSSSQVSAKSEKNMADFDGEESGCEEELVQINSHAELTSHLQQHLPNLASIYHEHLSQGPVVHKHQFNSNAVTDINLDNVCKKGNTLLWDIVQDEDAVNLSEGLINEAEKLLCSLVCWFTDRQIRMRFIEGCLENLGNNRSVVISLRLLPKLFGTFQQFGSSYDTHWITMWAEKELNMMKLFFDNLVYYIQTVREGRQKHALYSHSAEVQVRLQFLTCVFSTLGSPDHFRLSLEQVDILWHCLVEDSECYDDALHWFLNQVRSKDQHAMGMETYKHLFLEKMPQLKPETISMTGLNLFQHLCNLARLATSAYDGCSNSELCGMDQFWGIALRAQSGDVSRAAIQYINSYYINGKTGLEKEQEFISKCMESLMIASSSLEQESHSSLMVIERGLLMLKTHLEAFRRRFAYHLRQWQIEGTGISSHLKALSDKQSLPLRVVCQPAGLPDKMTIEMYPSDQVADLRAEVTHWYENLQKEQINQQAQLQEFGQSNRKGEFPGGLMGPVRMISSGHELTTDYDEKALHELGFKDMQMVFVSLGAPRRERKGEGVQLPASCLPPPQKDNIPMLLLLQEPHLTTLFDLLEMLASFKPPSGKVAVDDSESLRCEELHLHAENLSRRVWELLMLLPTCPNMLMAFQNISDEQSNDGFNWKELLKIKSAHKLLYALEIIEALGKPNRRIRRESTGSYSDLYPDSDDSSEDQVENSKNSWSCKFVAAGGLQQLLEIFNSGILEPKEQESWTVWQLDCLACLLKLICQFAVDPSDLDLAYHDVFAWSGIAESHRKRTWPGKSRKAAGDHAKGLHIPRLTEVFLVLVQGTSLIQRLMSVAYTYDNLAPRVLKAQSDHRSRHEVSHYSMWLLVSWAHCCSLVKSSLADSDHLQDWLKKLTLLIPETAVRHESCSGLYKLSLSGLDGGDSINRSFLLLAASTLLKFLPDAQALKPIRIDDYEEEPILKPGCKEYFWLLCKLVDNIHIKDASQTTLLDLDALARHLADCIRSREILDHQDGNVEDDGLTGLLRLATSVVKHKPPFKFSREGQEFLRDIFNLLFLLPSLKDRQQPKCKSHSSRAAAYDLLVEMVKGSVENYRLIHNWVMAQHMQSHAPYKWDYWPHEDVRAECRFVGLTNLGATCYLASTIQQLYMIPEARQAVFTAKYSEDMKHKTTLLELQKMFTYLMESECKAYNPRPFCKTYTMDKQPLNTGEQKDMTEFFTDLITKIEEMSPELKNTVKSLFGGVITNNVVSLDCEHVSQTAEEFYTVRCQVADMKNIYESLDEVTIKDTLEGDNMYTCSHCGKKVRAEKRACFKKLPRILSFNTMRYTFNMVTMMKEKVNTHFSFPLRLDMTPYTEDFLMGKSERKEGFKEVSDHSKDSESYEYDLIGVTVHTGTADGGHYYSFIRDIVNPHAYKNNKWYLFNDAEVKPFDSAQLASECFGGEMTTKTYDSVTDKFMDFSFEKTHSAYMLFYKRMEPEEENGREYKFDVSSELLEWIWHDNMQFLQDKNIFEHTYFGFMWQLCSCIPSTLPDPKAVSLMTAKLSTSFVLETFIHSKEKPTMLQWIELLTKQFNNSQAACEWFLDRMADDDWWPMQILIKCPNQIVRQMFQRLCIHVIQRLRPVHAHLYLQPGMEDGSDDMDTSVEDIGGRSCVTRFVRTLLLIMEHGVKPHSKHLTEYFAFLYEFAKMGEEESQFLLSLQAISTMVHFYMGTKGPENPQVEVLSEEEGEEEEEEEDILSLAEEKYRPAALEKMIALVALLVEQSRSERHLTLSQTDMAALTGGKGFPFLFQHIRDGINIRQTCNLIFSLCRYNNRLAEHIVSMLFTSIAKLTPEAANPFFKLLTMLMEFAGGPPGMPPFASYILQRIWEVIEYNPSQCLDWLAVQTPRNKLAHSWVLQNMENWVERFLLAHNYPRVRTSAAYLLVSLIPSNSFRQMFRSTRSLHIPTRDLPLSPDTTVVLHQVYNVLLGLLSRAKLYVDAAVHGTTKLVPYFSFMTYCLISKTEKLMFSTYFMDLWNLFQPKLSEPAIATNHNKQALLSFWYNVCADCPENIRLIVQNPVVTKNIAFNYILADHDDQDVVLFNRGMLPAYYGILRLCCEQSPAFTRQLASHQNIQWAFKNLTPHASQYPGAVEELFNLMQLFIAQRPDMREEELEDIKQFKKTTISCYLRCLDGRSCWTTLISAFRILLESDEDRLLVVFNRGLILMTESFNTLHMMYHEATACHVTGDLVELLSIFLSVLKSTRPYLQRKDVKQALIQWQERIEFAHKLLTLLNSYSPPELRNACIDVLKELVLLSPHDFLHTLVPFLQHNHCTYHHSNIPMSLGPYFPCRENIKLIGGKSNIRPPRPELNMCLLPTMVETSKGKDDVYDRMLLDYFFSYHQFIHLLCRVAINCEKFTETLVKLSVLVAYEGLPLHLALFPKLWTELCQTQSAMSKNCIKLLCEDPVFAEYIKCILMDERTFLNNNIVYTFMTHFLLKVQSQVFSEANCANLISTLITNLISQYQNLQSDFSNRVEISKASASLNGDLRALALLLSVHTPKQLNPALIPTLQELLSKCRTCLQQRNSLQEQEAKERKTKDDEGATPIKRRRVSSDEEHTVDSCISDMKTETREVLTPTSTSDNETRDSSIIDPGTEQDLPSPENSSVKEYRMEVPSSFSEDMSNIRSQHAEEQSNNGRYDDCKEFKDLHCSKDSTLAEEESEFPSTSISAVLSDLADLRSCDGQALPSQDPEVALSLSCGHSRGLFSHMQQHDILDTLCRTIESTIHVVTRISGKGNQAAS

O=C(CN1CCN(C(=O)CCl)CC1)Nc1cccc(F)c1
inactive: USP34 -0.112 | USP36 0.0501 | USP38 -0.114 | USP39 -0.288 | USP4 -0.0247
